This is a sample that favours compounds with a hit; in the whole collection about 3.8% have one here.
Cardio protect – modulators protecting cardiomyocytes from myocardial damage; hit rate 0.63% among 360,000; H9c2 cardiomyocytes, H2O2 injury protection, ATPLite, 2 h; protection from H2O2 cell death, % at 20 µM;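 active = compounds giving at least 50% protection of heart cells from peroxide-induced death in the single-dose screen, raw or plate-pattern-corrected value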;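 note: 0% = DMSO wells with peroxide and 100% = DMSO wells without peroxide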
FAS TE block – blocks the thioesterase domain of human fatty acid synthase | P49327 | inhibition, % at 15 µM | recombinant FAS-TE, OMFH fluorogenic substrate, fluorescence endpoint | hit rate 0.67% among 360,000;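 active = compounds whose normalised, plate-corrected inhibition of enzyme fluorescence in the single-dose primary screen is 50% or more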;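 note: 0% = DMSO with enzyme and 100% = substrate without enzyme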
CR mimetic SO – lowers age-related superoxide in aged yeast cells; superoxide response (% of plate mean), % at 10 µM; S. cerevisiae aged cells, superoxide DHE fluorescence; stronger effect = lower value; hit rate 0.18% among 330,000;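 active = superoxide response under a set limit, about three screen SD below normal, cut at about 65% in these data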;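 note: yeast aged for seven days with compound at 30 °C before DHE staining; 100% = average MFI of all compound-treated wells on the plate with controls excluded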
SUMO Mot1 rescue – inhibitors of SUMOylation pathway: yeast Mot1-301 growth rescue; S. cerevisiae Mot1-301 growth rescue, ATP luminescence, 38.5C; percent above DMSO median, 100 means doubled; growth rescue, % at 18.8 µM; hit rate 1% among 320,000; AID 2716;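 active = every valid replicate shows activation above 250% relative to neutral control wells; inactive = the rest, any valid replicate at or below 250%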;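 note: OY570 slx delta 5 strain wells were the positive control but not used for scaling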
aDG glyco act – increases alpha dystroglycan glycosylation. hit rate 0.22% among 360,000. Pro5-aDG cells, alpha-DG glycosylation AlphaScreen (IIH6); 0% Pro5, 100% B10-LARGE cell signal. activation, % at 10 µM;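 active = activation of at least 8% versus controls, or a plate z-score of at least 8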;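 note: Pro5 are CHO cells carrying HIG-tagged alpha-DG that lacks glycosylation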
MPTP inh – blocks calcium-induced mitochondrial swelling. isolated mouse mitochondria, Ca2+ swelling absorbance, 30 min. inhibition, % at 10 µM. hit rate 1.4% among 360,000;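 active = inhibition of 50% or more, scaled per plate between neutral and stimulator controls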;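 note: 0% = DMSO wells given calcium and 100% = 1 mM EGTA wells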
Starred values were filed as active, the others as inactive; . = no result shown.

SMILES	Cardio protect	FAS TE block	CR mimetic SO	SUMO Mot1 rescue	aDG glyco act	MPTP inh
COc1cc(-c2cc(C(=O)OCC(=O)NC3CC3)c3ccccc3n2)cc(OC)c1OC	63.9*	5.6	129.2	4.9	-0.1	-0.4
Cc1[nH]c2ccccc2c(=O)c1CN(C)Cc1ccccc1	9.4	-9.3	105.7	331.4*	-0.1	3.2
COc1ccccc1NC(=O)C(C)OC(=O)Cc1n[nH]c(=O)c2ccccc12 (configuration not stated)	66.0*	-4.3	86.9	-13.0	-0.3	-1.9
COc1ccccc1C(=O)NNC(=O)c1csc(N2CCOCC2)n1	0.8	0.1	117.0	1.1	0.0	-3.2
CCOC(=O)c1cnc2c(OC)cccc2c1Nc1ccc2c(c1)OCCO2	15.2	7.0	57.4*	-5.2	-0.1	-3.2
O=C(NCC(=O)N(Cc1ccccc1)C(C(=O)NC1CCCCC1)c1ccco1)c1ccco1 (configuration not stated)	97.4*	2.2	87.1	38.7	-0.1	0.1
CCOC(=O)c1ccc(NC(=O)c2nc[nH]c2C(=O)NCCCCNC(=O)c2[nH]cnc2C(=O)Nc2ccc(C(=O)OCC)cc2)cc1	57.7*	-5.3	84.9	12.4	-0.8	1.5
O=C(Nc1ccc2oc(-c3ccccc3F)nc2c1)c1ccc([N+](=O)[O-])o1	58.1*	-2.8	99.0	0.3	0.3	1.7
COCCn1c(SCc2ccc(OC)c(F)c2)nc2ccccc2c1=O	-2.4	27.7	102.0	49.6	0.4	-0.5
O=S(=O)(c1ccc(N2CCN(c3ccc(F)cc3)CC2)cc1)N1CCCC1	-3.2	-4.3	109.0	6.7	0.2	-0.6
COc1cc(/C=C(/C#N)c2nc3ccccc3[nH]2)ccc1OCC(=O)Nc1ccccc1C(C)C	68.5*	-3.3	93.7	-6.8	0.0	0.9
CCN(CC)CCCNC1=C(Cl)C(=O)c2ccccc2C1=O	-21.1	4.5	165.0	-3.3	9.2*	2.4
C[C@H](CO)N1C[C@H](C)[C@@H](CN(C)S(=O)(=O)c2cccs2)Oc2ccc(NC(=O)Nc3ccccc3)cc2C1=O	67.5*	1.8	69.0	-8.6	-0.1	0.8
CCOc1ccc(C2C(C#N)=C(N)SC(N)=C2C#N)cc1OCC	4.4	-65.5	106.6	180.9	-0.3	6.4
O=c1cc(-c2ccccc2)nc2cc(-c3ccco3)[nH]n12	4.0	-5.7	63.0*	-18.9	0.1	0.2
O=C(O)CSc1cc(C(=O)c2cc(F)ccc2O)cn2c(=O)c3c(-c4ccccc4)csc3nc12	31.1	66.4*	124.6	0.5	-0.2	13.5
CCCCN(CCCC)CCNC(=O)c1ccc2nc(-c3ccccc3NC(C)=O)c(=O)[nH]c2c1	4.3	-8.4	77.9	561.1*	-0.1	3.2
COC(=O)c1ccc(OCC(=O)Nc2ccccc2C(=O)NC2CC2)cc1	56.8*	-3.7	91.1	-16.2	-0.6	-0.8
O=C(c1ccccc1)c1ccc(-n2cnnc2)c([N+](=O)[O-])c1	-2.8	-2.8	93.5	0.7	0.6	-0.4
Cc1ccc(NC(=O)[C@H](C)NC(=O)C2CCN(C(=O)[C@H](CC(C)C)NC(=O)OC(C)(C)C)CC2)cc1	4.6	-2.6	94.8	26.1	0.0	0.4
COc1ccc(COC(=O)C2=C(C)NC(=O)NC2c2cc(Br)c(O)c(OC)c2)cc1 (configuration not stated)	5.5	4.0	84.3	0.5	-0.2	3.5
O=C(Nc1cccnc1)c1sc(Nc2ccccc2)nc1-c1ccccc1	65.3*	6.5	88.4	-12.0	0.2	-1.4
O=C(Nc1ccc(C2=CN(Cc3ccccc3)CCC2=O)cc1)OCc1ccccc1	0.2	0.4	84.7	-22.4	-0.1	-1.3
CC(=O)Nc1ccc(Nc2nc(-c3sc(NC(C)=O)nc3C)cs2)cc1	57.2*	1.6	101.7	4.7	-0.1	0.3
COc1ccc(CN2CCN(Cc3cccc(Oc4ccccc4)c3)CC2)c(OC)c1OC	-12.1	8.8	100.8	-15.5	0.1	2.2

Compound activity from PubChem.
